Values joined by “and” are separate entries in the source; they are usually repeats but may differ in a detail not shown here. Identical values can stand only once. Results filed as inconclusive are left out. Active and inactive are the calls of the source. Unless noted, calls come from the whole dose curve; as a rule, active = well fitted curve in either direction with a large enough effect (not every such curve was filed as active); inconclusive = small, poorly fitted or top-dose-only effect, or another doubt; inactive = flat fitted curve, though single readings scatter.
Legend:
[1] = AP1 Signaling Pathway (AID 357);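 note: ME-180 reporter cells stimulated with EGF at its EC50 level; % is set by controls: 0 for no effect and ±100 for the full control effect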
How it was run: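 Read-out was the 460nm/530nm emission ratio (excitation 405nm) after CCF4 loading for 2.5 hours at room temperature. Cells carried an AP-1-driven beta-lactamase reporter, were stimulated with EC50 EGF plus compound for 5 hours, and AC50 values came from titrations.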

[2] = target: Cytochrome P450 1A2 (Homo sapiens) (UniProt P05177); assay: p450-cyp1a2 (AID 410; calls by dose curve; note: potency is the fitted concentration of half-maximal effect;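 for activity change, negative = inhibition: -100% = full effect of reference inhibitor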)
Sequence of Cytochrome P450 1A2 (Homo sapiens) (P05177 whole entry, looked up): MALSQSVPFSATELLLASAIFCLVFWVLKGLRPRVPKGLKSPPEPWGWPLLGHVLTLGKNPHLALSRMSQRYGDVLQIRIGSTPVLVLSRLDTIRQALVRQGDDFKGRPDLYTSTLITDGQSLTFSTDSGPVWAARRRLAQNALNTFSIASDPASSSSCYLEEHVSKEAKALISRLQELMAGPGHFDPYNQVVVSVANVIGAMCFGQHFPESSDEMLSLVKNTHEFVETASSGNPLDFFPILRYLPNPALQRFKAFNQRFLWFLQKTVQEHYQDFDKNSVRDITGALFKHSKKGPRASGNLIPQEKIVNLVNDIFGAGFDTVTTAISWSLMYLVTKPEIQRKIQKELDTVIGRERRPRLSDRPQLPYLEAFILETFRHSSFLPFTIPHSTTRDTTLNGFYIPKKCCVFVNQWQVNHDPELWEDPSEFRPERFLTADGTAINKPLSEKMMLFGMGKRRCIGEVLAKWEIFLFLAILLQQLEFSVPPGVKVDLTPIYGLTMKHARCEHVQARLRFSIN
How it was run: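 Inhibition was calculated relative to 57 uM furafylline (full inhibition). The reaction used human CYP1A2 at 20nM with Luciferin-ME at its Km, 100uM, driven by an NADPH-regenerating system for 60 min at room temperature.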

[3] = target: Glucocorticoid receptor (Homo sapiens) (UniProt P04150); assay: GR-EFC Redistribution (AID 451; calls by dose curve; note: potency is the fitted concentration of half-maximal effect); settings: CHO-K1 GR-EFC translocation, beta-gal luminescence, 2 h
Sequence of Glucocorticoid receptor (Homo sapiens) (P04150 whole entry, looked up, the tested form may be a part): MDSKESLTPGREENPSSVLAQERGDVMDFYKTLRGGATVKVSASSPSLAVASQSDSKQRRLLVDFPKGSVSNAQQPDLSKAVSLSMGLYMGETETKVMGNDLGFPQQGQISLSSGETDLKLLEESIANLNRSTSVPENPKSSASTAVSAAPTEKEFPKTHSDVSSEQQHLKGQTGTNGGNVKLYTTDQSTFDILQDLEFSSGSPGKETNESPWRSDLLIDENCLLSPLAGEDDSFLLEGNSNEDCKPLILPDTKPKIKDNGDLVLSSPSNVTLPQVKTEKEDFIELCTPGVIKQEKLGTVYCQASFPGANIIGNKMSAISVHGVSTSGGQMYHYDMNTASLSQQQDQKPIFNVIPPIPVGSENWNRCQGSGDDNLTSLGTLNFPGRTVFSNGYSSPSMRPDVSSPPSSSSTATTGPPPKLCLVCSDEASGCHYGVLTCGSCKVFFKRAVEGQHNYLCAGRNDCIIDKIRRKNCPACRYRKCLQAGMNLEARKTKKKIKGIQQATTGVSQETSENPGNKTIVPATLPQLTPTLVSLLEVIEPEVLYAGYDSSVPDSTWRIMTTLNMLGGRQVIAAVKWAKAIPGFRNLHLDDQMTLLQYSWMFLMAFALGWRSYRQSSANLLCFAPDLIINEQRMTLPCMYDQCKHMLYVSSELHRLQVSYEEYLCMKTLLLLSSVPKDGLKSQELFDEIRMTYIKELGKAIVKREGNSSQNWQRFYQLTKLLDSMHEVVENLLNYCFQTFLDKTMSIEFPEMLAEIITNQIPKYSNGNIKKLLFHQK
How it was run: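 CHO-K1 cells expressing nuclear EA and GR-ED fragments of b-gal; compounds titrated up to 46 uM final, 2 h at 37 C. GR nuclear translocation read as complemented b-gal luminescence after 1 h RT detection.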

[4] = target: 3',5'-cyclic-AMP phosphodiesterase 4B (Homo sapiens) (UniProt Q07343); assay: qHTS Assay for Inhibitors of PDE-IV (AID 607; active = well fitted activation curve with a large enough effect in the main read-out, with a control signal flat, not every such curve was filed as active; note: % of control where 0% means no effect)
Sequence of 3',5'-cyclic-AMP phosphodiesterase 4B (Homo sapiens) (Q07343 whole entry, looked up): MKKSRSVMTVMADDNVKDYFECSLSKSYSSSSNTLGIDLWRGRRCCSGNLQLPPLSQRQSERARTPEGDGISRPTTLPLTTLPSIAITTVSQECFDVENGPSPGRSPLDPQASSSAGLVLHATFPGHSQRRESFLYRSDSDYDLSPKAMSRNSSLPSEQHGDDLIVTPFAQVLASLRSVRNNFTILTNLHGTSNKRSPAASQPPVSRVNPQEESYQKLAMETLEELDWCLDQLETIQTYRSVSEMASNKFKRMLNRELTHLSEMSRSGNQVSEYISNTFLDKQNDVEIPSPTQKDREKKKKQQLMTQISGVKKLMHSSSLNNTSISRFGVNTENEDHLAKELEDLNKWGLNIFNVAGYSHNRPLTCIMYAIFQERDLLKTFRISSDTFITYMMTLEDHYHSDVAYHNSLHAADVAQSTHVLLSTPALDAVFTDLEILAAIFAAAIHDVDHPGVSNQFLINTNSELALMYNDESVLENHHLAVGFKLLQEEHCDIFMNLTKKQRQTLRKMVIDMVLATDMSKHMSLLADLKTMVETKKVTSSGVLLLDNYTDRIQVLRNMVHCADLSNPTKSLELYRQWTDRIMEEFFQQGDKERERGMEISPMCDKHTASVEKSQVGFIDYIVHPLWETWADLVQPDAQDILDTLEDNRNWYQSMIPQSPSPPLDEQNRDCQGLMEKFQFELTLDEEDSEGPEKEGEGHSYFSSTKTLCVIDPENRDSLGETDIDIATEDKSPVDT
How it was run: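 Cell-based read-out of cAMP via a modified cyclic nucleotide-gated channel and membrane potential dye (535/590 nm) in HEK293 cells expressing PDE4 endogenously. Compounds tested up to 22.9 uM final; 100 uM RO 20-1724 reference.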

[5] = target: Cytochrome P450 3A4 (Homo sapiens) (UniProt P08684); assay: qHTS Assay for Inhibitors and Substrates of Cytochrome P450 3A4 (AID 884; active = well fitted curve in the direction sought with a large enough effect; an effect the other way counts as inactive or inconclusive; note: potency is the fitted concentration of half-maximal effect; nearly all actives have a fitted effect of over 50% in size)
Sequence of Cytochrome P450 3A4 (Homo sapiens) (P08684 whole entry, looked up): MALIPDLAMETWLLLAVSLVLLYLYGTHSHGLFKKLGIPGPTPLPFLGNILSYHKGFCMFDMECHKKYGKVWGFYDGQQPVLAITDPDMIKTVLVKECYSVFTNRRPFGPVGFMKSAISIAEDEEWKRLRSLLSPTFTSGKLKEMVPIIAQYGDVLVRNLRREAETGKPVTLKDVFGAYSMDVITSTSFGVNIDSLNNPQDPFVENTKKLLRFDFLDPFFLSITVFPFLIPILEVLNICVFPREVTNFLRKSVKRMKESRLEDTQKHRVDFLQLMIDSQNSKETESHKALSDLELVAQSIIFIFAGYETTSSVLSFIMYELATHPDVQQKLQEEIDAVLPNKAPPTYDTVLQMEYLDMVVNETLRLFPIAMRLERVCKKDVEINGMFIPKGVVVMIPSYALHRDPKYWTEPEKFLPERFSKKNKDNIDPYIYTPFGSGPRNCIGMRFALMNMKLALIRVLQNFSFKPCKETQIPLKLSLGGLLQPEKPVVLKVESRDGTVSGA
How it was run: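 20 nM human CYP3A4 with 25 uM Luciferin-PPXE (at KM) in 200 mM KPO4, preincubated 10 min with compound; NADPH regeneration started a 60 min RT reaction. Luciferin detected by luminescence, normalized to 57 uM ketoconazole as full inhibition.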

[6] = target: Cytochrome P450 3A4 (Homo sapiens) (UniProt P08684); assay: qHTS Assay for Activators of Cytochrome P450 3A4 (AID 885; active = well fitted curve in the direction sought with a large enough effect; an effect the other way counts as inactive or inconclusive; note: nearly all actives have a fitted effect of over 65% in size)
How it was run: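 Signal was normalized against complete inhibition by 57 uM ketoconazole. The reaction used 20nM CYP3A4 with 25uM Luciferin-PPXE, 10-min compound preincubation and a 60-min NADPH-supported step at RT.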

[7] = qHTS Assay for Lipid Storage Modulators (AID 1519; calls by dose curve); settings: Drosophila S3 cells, BODIPY lipid droplet/cell ratio, laser cytometry, cells loaded with oleic acid; for activity change, negative = inhibition: at 25.7 µM (top of the series)
How it was run: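 Cells seeded at 5,000 per well were treated with compounds over a concentration series and loaded with oleic acid (400 uM, as added). Lipid droplet fluorescence (488 nm excitation, 500-530 nm channel) was read by laser-scanning cytometry and normalized to 20 uM Triacsin C.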

[8] = target: Ubiquitin carboxyl-terminal hydrolase 1 (Homo sapiens) (UniProt O94782); assay: Inhibitors of USP1/UAF1: Pilot qHTS (AID 504865; active = well fitted curve in the direction sought with a large enough effect; an effect the other way counts as inactive or inconclusive; note: nearly all actives have a fitted effect of over 35% in size; note: potency is the fitted concentration of half-maximal effect)
Sequence of Ubiquitin carboxyl-terminal hydrolase 1 (Homo sapiens) (O94782 whole entry, looked up): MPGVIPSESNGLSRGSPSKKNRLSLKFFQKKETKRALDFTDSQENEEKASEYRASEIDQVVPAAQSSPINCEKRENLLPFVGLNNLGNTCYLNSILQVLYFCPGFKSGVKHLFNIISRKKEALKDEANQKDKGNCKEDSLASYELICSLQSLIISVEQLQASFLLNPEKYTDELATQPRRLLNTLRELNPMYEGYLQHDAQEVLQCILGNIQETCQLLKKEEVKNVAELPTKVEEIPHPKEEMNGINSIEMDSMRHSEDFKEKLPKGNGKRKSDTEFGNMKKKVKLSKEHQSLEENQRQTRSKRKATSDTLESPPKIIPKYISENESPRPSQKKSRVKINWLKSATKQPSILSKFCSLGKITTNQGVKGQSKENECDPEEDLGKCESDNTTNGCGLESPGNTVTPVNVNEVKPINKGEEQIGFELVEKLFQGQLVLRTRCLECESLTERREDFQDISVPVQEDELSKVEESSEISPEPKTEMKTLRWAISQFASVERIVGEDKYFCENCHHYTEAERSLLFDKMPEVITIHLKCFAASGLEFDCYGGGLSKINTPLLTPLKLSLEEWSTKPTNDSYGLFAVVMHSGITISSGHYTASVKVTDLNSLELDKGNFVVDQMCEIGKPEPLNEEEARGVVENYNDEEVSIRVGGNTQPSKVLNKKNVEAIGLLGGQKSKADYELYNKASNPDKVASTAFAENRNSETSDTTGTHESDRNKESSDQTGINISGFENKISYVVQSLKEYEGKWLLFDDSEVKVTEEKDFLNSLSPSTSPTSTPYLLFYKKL
How it was run: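 1nM USP1/UAF1 + cpd, 15 min RT; start w/ Ub-Rho 150nM final; kinetic FL 480/540 nm, 6 reads q60 s. Buffer 50mM HEPES pH 7.8, 0.5mM EDTA, 1mM TCEP, 0.01% Tween-20, 0.1 mg/ml BSA.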

[9] = NFAT Signaling Pathway (AID 444); settings: Jurkat NFAT-bla M1, carbachol, beta-lactamase ratio, 5 h; at 17.2 µM (top of the series);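 note: carbachol stimulus at about its EC50 of 1 µM final; % is set by controls: 0 for no effect and ±100 for the full control effect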
How it was run: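 Jurkat cells with NFAT-driven β-lactamase reporter and co-expressed M1 receptor, stimulated with carbachol (final 1 uM, ~EC50), compound titration, 5 h at 37 °C. CCF4 loaded 1 h at RT; 460/530 nm ratio gave %activity and AC50.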

[10] = Stat Signaling Pathway (AID 446);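 note: ME-180 cervical cancer cells given 40 pM IL-6 alongside compound; SIE-controlled beta-lactamase reporter measured as 460/530 nm FRET emission ratio; % is set by controls: 0 for no effect and ±100 for the full control effect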
How it was run: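 Reporter line: ME-180 cervical carcinoma, SIE-beta-lactamase. Treatment: compound with 40 pM IL-6, 5 hrs, 37 C, in low-serum OPTI-MEM with 10 mM HEPES pH 7.3. Detection: 460/530 nm fluorescence.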

[11] = target: Mitogen-activated protein kinase 10 (Mus musculus) (UniProt Q61831); assay: JNK3 AlphaScreen Assay (AID 530);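 note: kinase came from lysate of stimulated human HepG2 cells; signal reports phosphorylation of biotinylated GST-cJun 1-79 at Ser73 with 10 µM ATP; % is set by controls: 0 for no effect and ±100 for the full control effect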
How it was run: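 qHTS format: compounds tested as titrations against IL-1beta/TNF-alpha-activated HepG2 lysate JNK3 with biotin-GST-cJun substrate and 10 uM ATP at room temperature. Loss of anti-phospho-cJun AlphaScreen signal indicates inhibition.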

[12] = target: Glucocorticoid receptor (Homo sapiens) (UniProt P04150); assay: GR-GFP Redistribution (AID 450;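 active = compounds whose dose series gives a full or clear partial fitted curve of increased nuclear translocation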; note: potency is the fitted concentration of half-maximal effect); settings: U2OS GR-GFP nuclear translocation, laser cytometry, 2 h
[13] = measured here: cell count channel max response
[14] = measured here: lipid channel max response

Row | SMILES | outcome [1] | Potency [2] | Potency [3] | Potency [4] | Potency [5] | Potency [6] | activity change, negative = inhibition [7] | max response [7, 13] | max response [7, 14] | Potency [8] | activity change, negative = inhibition [9] | outcome [10] | outcome [11] | Potency [12]
1 | CN1Cc2c(ccc3c2OCO3)[C@@H]2[C@@H](O)Cc3cc4c(cc3[C@@H]21)OCO4 | inactive | 2.51 µM (active) and 794 nM (active) | > 20.6 µM (inactive) and > 46 µM (inactive) | inactive | 5.01 µM (active) | inactive | 0.247% (inactive) | 0.16% | -1.15% | inactive |  |  |  | 
2 | C[C@H]1CC[C@@]2(NC1)O[C@@H]1C[C@H]3[C@@H]4CC[C@@H]5C[C@@H](O)CC[C@@]5(C)[C@@H]4CC[C@]3(C)[C@@H]1[C@@H]2C | inactive | inactive |  | inactive |  |  | -2.33% (inactive) | 0.178% | -2.87% | inactive | 1.76% (inactive) | inactive | inactive | 
3 | CC1=CC(=O)C2=C(C)C[C@@H](O)[C@@H]3[C@@H](OC(=O)[C@H]3C)[C@H]12 | inactive |  | > 20.6 µM (inactive) | inactive |  |  | -1.62% (inactive) | -12.9% | -12% | inactive | -5.22% (inactive) | inactive | inactive | 
4 | COc1cc2c(cc1O)[C@H]1Cc3ccc(OC)c(O)c3CN1CC2 | inactive | 15.8 µM (active) | > 20.6 µM (inactive) | inactive |  | inactive | -1.48% (inactive) | -2.59% | -3.7% | 10 µM (active) |  | inactive |  | > 20.6 µM (inactive)
5 | C[C@H]1C(=O)O[C@@H]2CCN3CC=C(COC(=O)[C@@](C)(O)[C@@]1(C)O)[C@H]23 | inactive | inactive | > 20.6 µM (inactive) | inactive |  |  | -2.11% (inactive) | 4.14% | 3.19% | inactive | 3.38% (inactive) |  | inactive | > 20.6 µM (inactive)
6 | CC(=O)[C@@H]1CC[C@H]2[C@H]3CC[C@H]4C[C@@H](O)CC[C@]4(C)[C@@H]3C(=O)C[C@@]12C | inactive |  |  | inactive |  |  | -4.19% (inactive) | -12.1% | -15.2% | inactive | -7.61% (inactive) | inactive | inactive | 
7 | CCN1C[C@@]2(COC)CC[C@H](O)[C@@]34[C@@H]2C[C@@H]([C@@H]13)[C@]1(O)C[C@@H](OC)C2C[C@H]4[C@H]1[C@H]2OC(C)=O | inactive |  | > 20.6 µM (inactive) | inactive |  |  | 2.15% (inactive) | -6.46% | -5.05% |  | -14.2% (inactive) | inactive | inactive | 
8 | C#C[C@@]1(O)CC[C@@H]2[C@@H]3CCC4=CC(=O)CC[C@@]4(C)[C@H]3CC[C@]21C | inactive |  | > 20.6 µM (inactive) | inactive |  |  | -1.74% (inactive) | -8.16% | -11.2% |  | -15.1% (inactive) | inactive | inactive | 0.155 µM (active)

— PubChem BioAssay (NCATS)
